# Most compounds without a hit are left out; they make up all but 2.2% or so of the library.
# Giardia killer: Small Molecules that selectively kill Giardia lamblia: qHTS | Giardia lamblia trophozoite viability | activity change, % at 7.66 µM, hits read low | actives 0.15% (n = 340,000) | AID 540267, 2011; in the data active = activity change below about -80%; inconclusive = between about -30% and that limit;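 also: parasites exposed to compound for two days anaerobically before the ATP read; % is scaled to controls: 0 for no effect and ±100 for the full control effect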
#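 ATP-content bioluminescence gauges trophozoite survival. Cells (100/well) receive compound and incubate anaerobically for 48 hrs at 37 deg C; detection reagent follows for 15-30 min at room temperature.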
# IDH1 R132H inh: qHTS for Inhibitors of mutant isocitrate dehydrogenase 1 (IDH1): qHTS. Isocitrate dehydrogenase [NADP] cytoplasmic (Homo sapiens), O75874. actives 0.093% (n = 390,000). IDH1-R132H enzyme, NADPH consumption, diaphorase/resazurin fluorescence. Potency, µM (top dose mostly 76.6 µM), for inactives: top-dose activity change, negative = inhibition, hits mostly inhibitors; also: potency is read from the fitted curve at half-maximal effect; % is scaled to controls: 0 for no effect and ±100 for the full control effect; nearly all actives have a fitted effect of over 65% in size
# Target sequence (O75874 whole entry R132H, stated change not applied): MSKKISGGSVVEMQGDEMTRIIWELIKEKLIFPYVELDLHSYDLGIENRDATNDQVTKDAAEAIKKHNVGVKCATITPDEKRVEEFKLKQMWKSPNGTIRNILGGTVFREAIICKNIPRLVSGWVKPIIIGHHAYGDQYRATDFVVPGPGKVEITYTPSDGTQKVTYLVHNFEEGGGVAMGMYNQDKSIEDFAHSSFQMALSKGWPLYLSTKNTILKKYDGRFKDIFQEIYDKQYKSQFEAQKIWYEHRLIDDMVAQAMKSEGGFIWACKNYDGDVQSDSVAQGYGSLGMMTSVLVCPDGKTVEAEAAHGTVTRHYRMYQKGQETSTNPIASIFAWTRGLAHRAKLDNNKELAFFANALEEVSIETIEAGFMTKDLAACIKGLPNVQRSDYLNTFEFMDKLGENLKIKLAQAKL
#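 IDH1-R132H (0.5 ug/mL dispensed) in pH 7.5 Tris buffer was preincubated 30 min with compound, then given a substrate mix of 0.016 mM NADPH and 2 mM alpha-KG for 80 min at room temperature; remaining NADPH was read by diaphorase/resazurin fluorescence.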
# TrxR1 substrate: qHTS Assay for Substrates of Mammalian Selenoprotein Thioredoxin Reductase 1 (TrxR1): qHTS; Potency, µM (doses to about 114 µM), for inactives: at the highest dose activity change, negative = substrate turnover; actives 0.01% (n = 390,000); purified TrxR1 substrate turnover, NADPH consumption readout; AID 588456, 2011; Thioredoxin reductase 1, cytoplasmic (Rattus norvegicus), O89049; also: potency is read from the fitted curve at half-maximal effect; % is scaled to controls: 0 for no effect and ±100 for the full control effect; nearly all actives have a fitted effect of over 50% in size
#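 Rat TrxR1, dispensed at 90 nM, was prereduced with 400 uM NADPH (final) for 5 min at ~22 deg C, then incubated with compound 15 min before 400 uM selenite. A first-read NADPH fluorescence drop versus no-compound background flagged substrates.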
# IL2 activator: qHTS of IL-2 Activators. IL-2 activation reporter assay, cell-based qHTS; stimulated with anti-CD3/CD4/CD28 beads; in transgenic mouse T cells. activation, % (series mostly up to about 46 µM). actives 0.065% (n = 360,000); in the data active = activation above about 50%; inconclusive = mostly about 30% to 49%; also: 0% is about no effect
#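 Unstimulated transgenic mouse T cells; 60-min compound exposure; bead-based TCR/CD4/CD28 stimulation; 18 h culture, 37 degrees C; dual fluorescence (EGFP, DsRed) plate cytometry.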
# BRCA1 expr act: qHTS Assay to Identify Small Molecule Activators of BRCA1 Expression; MCF7-BRCA1-FFLuc reporter, luminescence, 48 h; response scale: scaled: vehicle 0%, 10 µM genistein 100%; Potency, µM (highest dose often 46.1 µM), for the others: top-dose activation, most hits filed as activators; actives 1.1% (n = 380,000); AID 624202, 2012; also: potency is read from the fitted curve at half-maximal effect; nearly all actives have a fitted effect of over 80% in size
#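 Cells: MCF7-BRCA1-FFLuc, 2000/well. Exposure: 48 h, 37 °C, 5% CO2. Read: luminescence, 15 min post-substrate. Controls: genistein 10 microM (maximal activation), DMSO (neutral).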
# TrxR1 inh: qHTS Assay for Inhibitors of Mammalian Selenoprotein Thioredoxin Reductase 1 (TrxR1): qHTS. recombinant rTrxR1, NADPH fluorescence consumption, selenite substrate. AID 588453, 2011. Potency, µM (titrated, usually from 114 µM), inactives show at the highest dose activity change, negative = inhibition, hits mostly inhibitors. actives 1% (n = 390,000). Thioredoxin reductase 1, cytoplasmic (Rattus norvegicus), O89049; also: potency is read from the fitted curve at half-maximal effect; % is scaled to controls: 0 for no effect and ±100 for the full control effect; nearly all actives have a fitted effect of over 65% in size
#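 Rat TrxR1 (90 nM in the dispensed reagent) was pre-reduced with 400 uM NADPH for 5 min at room temperature, then incubated with compound for 15 min. After 400 uM selenite was added, NADPH fluorescence (Ex 340/Em 450 nm) was followed for 8 min.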
# The depositor's hits bear a star; ? = inconclusive; . = no result given; ! = not active in a repeat; [ ] = dose if it differs, or a comment. Unless noted, calls follow the shape of the dose curve; as a rule, active = well fitted curve in the direction sought with a large enough effect; inconclusive = small, poorly fitted or top-dose-only effect, or another doubt; inactive = no such curve, though single readings can be large; an effect the other way counts as inactive or inconclusive.
SMILES,Giardia killer,IDH1 R132H inh,TrxR1 substrate,IL2 activator,BRCA1 expr act,TrxR1 inh
C=C1CN(Cc2ccccc2)S(=O)(=O)c2ccccc21,-20.0,5.9%,-1.1%,-2.5,3.9%,28.2µM*!
CCn1ccc(C(=O)Nc2ccccc2Cl)n1,14.0,-7.4%,-0.4%,-0.4,3.16µM*,25.8%
Cc1nnsc1C(=O)Oc1ccc(C#N)cc1,.,-9.9%,3.3%,.,.,?
Cc1ccc2c(c1)sc1nc(-c3cc4cc(Cl)ccc4oc3=O)cn12,.,3.9%,-8.5%[57.1 µM],.,.,4.9%[57.1 µM]
CN(C)/[N+]([O-])=N/Oc1cc(ON=[N+]([O-])N2CCN(c3ncccn3)CC2)c([N+](=O)[O-])cc1[N+](=O)[O-],-4.0,.,-16.0%,.,.,?
Cn1cccc1C(=O)NC1CCCCCC1,-15.2,-3.4%,2.3%,0.0,10µM*,26.4%
CC/C(=C\c1ccc(C(=O)OC)cc1)c1cc(OC)cc2oc3ccccc3c12,.,.,129.4%,.,.,74.5%
COc1cccc(C(=O)O/N=C(\N)c2ccncc2)c1,-17.4,12.4%,1.9%,-1.8,10µM*,19.1%
O=C(Nc1ccc2nc(C3CC3)n(Cc3ccccc3)c(=O)c2c1)C1CC1,-2.1,12.3%,8.7%,-2.4,113.5%,14.9%
CCC(CC)C(=O)Nc1ccc([N+](=O)[O-])cn1,8.2,-5.8%,-3.4%[57.1 µM],0.2,-8.5%,-0.7%[57.1 µM]
COc1ccc(C(=O)N2CCCC(CO)(Cc3ccccc3C)C2)o1 (configuration not stated),-5.5,6.3%,0.3%,-1.9,-12.0%,50.1µM*
COc1ccc(CCn2nc(C)c([N+](=O)[O-])c2C)cc1,2.5,-2.3%,-14.7%,-0.3,8.91µM*,-13.9%
COc1ccc(OC)c(/C=C/c2c3ccccc3cc[n+]2C)c1,.,.,-12.6%,.,-71.8%,-14.7%
Cc1ccc(CNC(=O)CC(C)S(=O)(=O)c2ccc3c(c2)NC(=O)CO3)cc1 (configuration not stated),9.8,-11.7%,-0.4%,-0.8,21.8%,22.9%
O=C(CSc1nnc(-c2cnccn2)n1Cc1ccco1)c1ccc(Cl)cc1,5.7,0.0%,5.5%,-2.7,2.7%,12.6µM*
CCc1ccc(NC(=O)Nc2ccon2)cc1,5.9,3.2%,11.0%,-0.2,3.16µM*,27.5%
CCOc1cc(CNc2ccc(O)cc2)ccc1OCc1ccc(Cl)cc1Cl,14.0,20.3%,-20.9%,-2.2,-97.0%,28.2µM*
CC1CCc2c(sc(/N=C/N(C)C)c2C#N)C1 (configuration not stated),-22.8,0.8%,-7.9%,-0.6,12.6µM*,-7.4%
NS(=O)(=O)c1ccc(NC(=S)NC2CCCCCC2)cc1,-7.3,0.8%,-4.9%,-1.0,20.8%,15.8µM*
O=C(Nc1ccccc1)Nc1ccc(Nc2ccccc2)cc1,-20.7,-0.4%,2.6%,-0.2,3.98µM*,14.2%
O=C(c1ccc(F)cc1)c1cc2ccccc2o1,-1.5,1.3%,-2.3%,-0.1,11.2µM*,4.2%
CCCc1cc(=O)[nH]c(Nc2ccc(C)c(O)c2)n1,.,1.9%,-9.5%,.,.,-7.5%
CCCCc1c(C)c(C#N)c2[nH]c3ccccc3n2c1=O,-5.9,6.6%,35.3%,-0.4,-64.6%,18.3%
O=C(Nc1cccc(NC(=O)c2ccc(-c3ccc(Br)cc3)o2)c1)c1ccco1,8.2,4.0%,39.6%,-3.4,6.4%[1.84 µM],79.4µM*
Cc1cccc(-c2nc(CN3CCCC(C(=O)NCCc4ccc(Cl)cc4)C3)c(C)o2)c1 (configuration not stated),.,15.4%,-2.0%,.,.,23.5%
O=C(N/N=C/c1ccco1)Nc1ccccc1,5.7,8.7%,6.5%[57.1 µM],-2.2,6.31µM*,0.3%[57.1 µM]
Cc1cc(C(=O)N/N=C/c2sccc2C)no1,-16.8,4.7%,2.1%[57.1 µM],1.2,46.6%,0.1%[57.1 µM]

# Screens deposited in PubChem BioAssay by National Center for Advancing Translational Sciences (NCATS).
